Shown are actives, neighbours in structure and some others; about 3.1% of the full set was active somewhere.
Casp6 inh – caspase-6 (human) enzyme inhibition; P55212; purified caspase-6, Z-VEID-R110 cleavage fluorescence; inhibition, % at 12.5 µM; 0.53% of 350,000 active; AID 686996;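 active = mean inhibition across replicates at least about 35%, with every replicate also reaching that limit, limit read from the data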;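 note: 0% = median of neutral control wells and 100% = no fluorescence left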
FGF22 binding – binders of recombinant human FGF22 by thermal shift. Q9HCT0. SYPRO orange fluorescence; percent of sucrose octasulfate shift, DMSO zero. activity (Tm shift, normalised), % at 9.99 µM. 1.5% of 340,000 active. AID 651658;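 active = mean Tm shift, scaled 0 neutral to 100 positive control, at about 1.3% or above, every replicate too, limit read from the data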
SIRT5 inh – sirtuin-5 (human) deacylase inhibition; Q9NXA8; Purified SirT5, succinyl-peptide AMC, trypsin-coupled fluorescence; inhibition, % at 15 µM; 1.1% of 330,000 active; in the data active = inhibition above about 15%
Target sequence (Q9NXA8 whole entry, looked up): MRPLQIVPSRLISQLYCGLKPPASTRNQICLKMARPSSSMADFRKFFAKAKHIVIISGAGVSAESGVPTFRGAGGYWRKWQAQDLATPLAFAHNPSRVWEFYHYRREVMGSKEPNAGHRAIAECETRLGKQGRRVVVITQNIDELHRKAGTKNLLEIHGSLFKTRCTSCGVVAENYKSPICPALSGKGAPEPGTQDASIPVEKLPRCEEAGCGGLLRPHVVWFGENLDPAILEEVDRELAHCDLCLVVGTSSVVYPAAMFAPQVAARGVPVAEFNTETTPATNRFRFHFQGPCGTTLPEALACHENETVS
ERAP1 HTS inh – blocks human ERAP1 aminopeptidase activity | recombinant ERAP1, Leu-AMC fluorescence, 60 min | inhibition, % at 10.7 µM | 0.15% of 340,000 active;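 active = mean replicate inhibition of at least 30%, or all replicates individually reaching that 30% level; inactive = mean below 30% and not every replicate reaching it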;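 note: 0% = neutral control wells and 100% = L-leucinethiol positive control wells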
Active calls of the source: *; · = no result shown.

SMILES	Casp6 inh	FGF22 binding	SIRT5 inh	ERAP1 HTS inh
Cc1cc(-c2nnc(SCC(=O)Nc3ccccn3)o2)no1	2	0	0	1
CN(C)c1ccc(-c2[nH][nH]c(=O)c2NC(=O)c2ccccn2)cc1	99*	0	-2	2
O=[N+]([O-])c1ccc(C[n+]2cccc3c4ccccc4ccc32)cc1	7	43*	-6	-6
C=C(C)C(=O)Oc1ccc(N=Nc2ccc(C)cc2)ccc1=O	80*	0	5	1
Cc1ccc(/C=C/C(=O)O)cc1S(=O)(=O)NC1CCS(=O)(=O)C1 (stereo not given)	·	43*	-2	0
Cc1cc(C(=O)c2ccccc2)cc(C)c1O	2	0	·	1
CSc1ccc(CNc2nnnn2C)cc1	0	43*	2	3
C[C@@H]1CN([C@H](C)CO)C(=O)c2cc(C3=CCCC3)cnc2O[C@H]1CN(C)S(=O)(=O)c1cn(C)cn1	2	0	-3	-1
COc1ccccc1S(=O)(=O)N(C)C[C@H]1OCc2ccccc2-c2c(n(C)c3ccccc23)C(=O)N([C@H](C)CO)C[C@@H]1C	1	-1	15*	-1
CCC(=O)c1ccc(OCc2ccc(C(=O)OC)cc2)cc1	-1	44*	1	-3
C[C@@H]1CN([C@H](C)CO)C(=O)c2cc(NS(=O)(=O)c3ccc(Cl)cc3)ccc2O[C@@H]1CN(C)S(=O)(=O)c1ccc(F)cc1	0	-1	2	3
Cc1ccc(S(=O)(=O)Nc2ccc3c(c2)C(=O)N([C@H](C)CO)C[C@H](C)[C@@H](CN(C)S(=O)(=O)c2ccc(F)cc2)OCCCC[C@@H](C)O3)cc1	1	0	9	-2
c1ccc(CCc2nc(-c3ccc(-n4cccc4)cc3)no2)cc1	0	0	18*	6
OCCNCCCCSc1ccc(Cl)cc1	-5	0	-8	-2
Cc1cc[n+](-c2[nH]c(=O)sc2/C=N/NC([S-])=Nc2ccccc2)cc1	41*	0	2	2
O=C(/C(=N/N=C/c1ccc(O)c(O)c1)c1ccccc1)c1ccccc1	44*	0	2	3
O=C(c1cccnc1)N1CC[C@@H]2[C@@H](CO)Nc3ccc(C4=CCCCC4)cc3[C@@H]21	0	0	17*	-1
Cc1noc(C)c1S(=O)(=O)Nc1ccc2c(c1)C(=O)N([C@@H](C)CO)C[C@H](C)[C@@H](CN(C)Cc1ccc(Cl)c(Cl)c1)OCCCC[C@H](C)O2	4	0	5	2
Cc1ccc2oc(C(=O)N(Cc3ccc(N(C)C)cc3)C3CCS(=O)(=O)C3)c(C)c2c1 (stereo not given)	59*	0	-2	-2
COc1cccc(NC(=O)Nc2ccc3c(c2)OC[C@H](C)NC[C@@H](C)[C@@H](OC)CN(C)C3=O)c1	-11	0	0	-1
CCCn1c(C)cc(C(=O)COc2ncnc3sccc23)c1C	4	0	-1	4
CC1CCCC(NC(=O)COC(=O)C2=COCCO2)C1C (stereo not given)	2	44*	·	3
Cc1ccc([N+](=O)[O-])cc1N	·	43*	0	-1
COc1ccc(S(=O)(=O)N(C)C[C@@H]2Oc3ccc(NC(=O)c4ccncc4)cc3C(=O)N([C@H](C)CO)C[C@@H]2C)cc1	0	0	-3	-1
C[C@H](CO)N1C[C@H](C)[C@H](CN(C)C)Oc2ccc(NC(=O)Cc3cn(C)c4ccccc34)cc2C1=O	-2	0	1	0
SMILES	Casp6 inh	FGF22 binding	SIRT5 inh	ERAP1 HTS inh
N#Cc1c(NC(=O)c2cccc(S(=O)(=O)Nc3ccc(C(=O)O)cc3)c2)sc2c1CCCC2	17	·	7	43*
Cc1ccc(C)c(N2N=C(C(=O)OCc3nnc(-c4cccs4)o3)CCC2=O)c1	4	0	-7	5
Cc1cc(C)nc(NC(C)(C)C(=O)O)n1	3	44*	1	1
C[C@H]1CN([C@@H](C)CO)C(=O)Cc2cc(NC(=O)NC3CCCCC3)ccc2O[C@H]1CN(C)Cc1ccc(-c2ccccc2)cc1	42*	0	0	0
Cc1cc(C)cc(N(CC(=O)O)S(=O)(=O)c2c(C)noc2C)c1	-4	0	-3	-2
CC(C)(CO)NCc1ccc(Br)cc1	1	43*	-4	3
NS(=O)(=O)c1ccc(NC(=O)COc2ccc(Cl)cc2)cc1	-4	0	-5	-1
CO[C@@H](CN(C)CC1CCOCC1)[C@H](C)CN(C(=O)Nc1ccc(F)cc1)[C@H](C)CO	-2	0	16*	1
C[C@@H]1CN([C@@H](C)CO)C(=O)c2cc(NC(=O)Cc3ccccc3)ccc2O[C@@H]1CN(C)Cc1ccc(Cl)c(Cl)c1	1	-1	8	2
